# RE007 growth inh: less growth of the S. pombe RE007 Vpr strain; S. pombe RE007 Vpr strain, BacTiter-Glo ATP luminescence, 24 h; Potency, µM (highest dose often 92.2 µM), for the others: at the top dose activity change, negative = less growth, actives largely listed as inhibitors; 360,000 tested, 0.21% active; active = well fitted falling curve with a large enough effect; inconclusive = small, poorly fitted or top-dose-only effect; inactive = no such curve, though single readings can be large or run the other way; note: % is set by controls: 0 for no effect and ±100 for the full control effect; nearly all actives have a fitted effect of over 50% in size
#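 Fission yeast RE007 carrying one integrated HIV-1 vpr copy, seeded at OD 0.01 in PMG+AL medium with 23 nL pinned compound. Grown 24 h at 30 degrees; viability read by BacTiter-Glo luminescence after 5 min.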
# Pf growth 48h: inhibits P. falciparum growth in the first generation, 48 h. P. falciparum luciferase growth in erythrocytes, 48 h. Potency, µM (highest dose often 28.7 µM), for the others: top-dose activity change, negative = inhibition, actives largely listed as inhibitors. 310,000 tested, 5.9% active; active = well fitted inhibition curve with a large enough effect; inconclusive = small, poorly fitted or top-dose-only effect, or another doubt; inactive = no such curve, though single readings can be large or run the other way; note: % is set by controls: 0 for no effect and ±100 for the full control effect
#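 Here the parasites carry a stable luciferase gene and grow inside erythrocytes in Albumax-based RPMI medium with compound for one erythrocytic cycle. Activity is scored as loss of luminescent signal.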
# Pf growth 96h: P. falciparum growth inhibition at 96 hours | 320,000 tested, 6.9% active | Potency, µM (series often up to 28.7 µM), for inactives: at the highest dose activity change, negative = inhibition, hits mostly inhibitors | P. falciparum luciferase reporter growth, 96 h; active = well fitted inhibition curve with a large enough effect; inconclusive = small, poorly fitted or top-dose-only effect, or another doubt; inactive = no such curve, though single readings can be large or run the other way; note: % is set by controls: 0 for no effect and ±100 for the full control effect
#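 Erythrocytes infected with luciferase-expressing P. falciparum were dispensed at 2% hematocrit and 0.05% parasitemia (final), then incubated with compounds 96 hours at 37 C in 5% CO2. Luminescence after detection reagent addition reported growth.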
# NS1 function inh: blocks influenza NS1 protein function. Potency, µM (doses to about 46.1 µM), without a hit: top-dose activity, positive = more growth. 270,000 tested, 0.4% active. AID 2326; note: actives are rising curves; nearly all actives have a fitted effect of over 50% in size
#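 Read-out: OD600 growth recovery of NS1-expressing budding yeast. Cells grown overnight at 30C in -URA glucose medium, washed, resuspended and diluted 1:100 in 2% galactose assay medium, pH 6.0. Same strain lacking NS1 served as positive control.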
# SARS PLpro yeast: inhibitors of SARS-CoV papain-like protease in yeast. S. cerevisiae expressing SARS-CoV PLpro, growth rescue. Potency, µM (doses to about 32.9 µM), without a hit: at the highest dose activity, positive = growth rescue, most hits filed as activators. 330,000 tested, 0.19% active. AID 485353; note: 0% is about no effect; nearly all actives have a fitted effect of over 55% in size
# Starred values were filed as active, the others as inactive; u = inconclusive; x = not tested or not shown; [ ] = remark or other dose. Rows were chosen to be rich in hits. Some 9.5% of all compounds tested hit in one or more screens of this group. Unless noted, calls come from the whole dose curve. Potency is the fitted concentration of half-maximal effect.
SMILES,RE007 growth inh,Pf growth 48h,Pf growth 96h,NS1 function inh,SARS PLpro yeast
COc1cccc(CN(C)CCCn2cnc(C(=O)Nc3ccc(C)c(C)c3)n2)c1,-18%,x,x,x,x
COc1ccc(NC(=O)COC(=O)CN2C(=O)c3ccccc3C2=O)cc1,20%,1%,8%,x,1%
CCCN=C1N(C)C[C@@H]2[C@@H]3C(=O)N(C)C(=O)[C@@H]3[C@](Cc3ccccc3)(C(=O)OC)N12,u,x,x,x,2%
Brc1ccc2ncnc(Nc3cccc4ccccc34)c2c1,u,u,13µM*,-128%,-28%
O=C(Nc1ccc(F)c(Cl)c1)c1cc(C2CCCCN2C(=O)c2cccs2)on1 (stereo unspecified),8%,x,x,x,x
Cc1onc(-c2ccccc2Cl)c1C(=O)OCC(=O)N1CCCc2ccccc21,4%,9.3µM*,u,-11%,-6%
C[C@H]1C(=O)N(C)CCN1Cc1cn(C)nc1-c1ccc(Oc2ccccc2)cc1,-9%,u,-12%,-2%,0%
N#CCC(=O)Nc1ccc(C(=O)OCC(=O)NCc2ccc3c(c2)OCO3)cc1,17%,8.3µM*,u,x,3%
O=C(O)c1ccc2c(c1)C(=O)N(N1C(=O)c3ccccc3C1=O)C2=O,6%,14%,9.3µM*,2%,2%
CN(CC(=O)Nc1ccc(Cl)c(C(F)(F)F)c1)C(=O)Cn1cc([N+](=O)[O-])ccc1=O,-18%,16%,30%,x,-1%[6.58 µM]
CCC(=O)Nc1cccc(C2=NOC3(C2)C[C@@H](C(N)=O)N(C(=O)COc2ccc(Cl)cc2)C3)c1 (stereo partly specified),18%,u,24%,0%,0%
CC(=O)N1CCN(C(C(=O)Nc2c(C)cccc2C)c2cccc(F)c2)CC1 (stereo unspecified),6%,x,x,x,x
Clc1ccc(C(c2nnnn2C2CCCC2)N2CCSCC2)cc1 (stereo unspecified),1%,-23%,80%,-9%,-16%
O=C(CCCc1c[nH]c2ccccc12)N[C@@H](Cc1c[nH]c2ccccc12)C(=O)O,9%,9.3µM*,8.3µM*,5%,-5%
CCOc1ccccc1N1CCN(C(=O)NCc2ccc(C)cc2)CC1,4%,u,-11%,-23%,-3%
Oc1ccc(C2N=C(c3ccccc3)NC(c3ccccc3)=N2)cc1,-13%,-13%,12µM*,9%,-2%
CC(=O)NC(CC(=O)OCC(=O)N1CCc2ccccc21)c1ccccc1 (stereo unspecified),-13%,x,-27%,0%,0%
C/C(=N\Nc1ccc([N+](=O)[O-])cc1)c1ccc(N)cc1,11%,u,0%,-43%,-81%
CCSc1sccc1C1C(C#N)=C(N)N(c2cccnc2)C2=C1C(=O)CCC2 (stereo unspecified),5%,12µM*,239%,-10%,6%
O=C(/C=C/c1ccccc1)NCc1ccco1,-15%,51%,-12%,-2%,-1%
COC(=O)c1c(C)noc1-c1snnc1C,12%,-4%,31%,7%,0%
COc1ccc(C(C(=O)NCc2ccccc2)N(Cc2ccco2)C(=O)c2snc(C(N)=O)c2N)cc1OC (stereo unspecified),-16%,10µM*,14%,-3%,-7%
CS(=O)(=O)c1ccc2nc(NC(=O)c3ccc(Cl)cc3)sc2c1,8%,35%,u,-16%,1%
COc1ccc(NS(=O)(=O)c2cccc(C(=O)Nc3ccccc3C(=O)O)c2)cc1,-1%,2%,-26%,u,2%
COc1cccc(/C=C/c2nc(S(=O)(=O)c3ccccc3)c(N(C)C)o2)c1,1%,10µM*,u,-2%,-1%
SMILES,RE007 growth inh,Pf growth 48h,Pf growth 96h,NS1 function inh,SARS PLpro yeast
C=C(C)COc1ccc(-c2nc(N)nc(C)c2Oc2ccccc2OC)c(O)c1,-1%,u,10%,-68%,-16%
COc1nc(NC(C)(C)C)nc(Oc2ccc(=O)n(C)n2)n1,-4%,x,12µM*,5%,-8%
O=C(OCC(=O)N1CCc2ccccc21)c1c2c(nc3ccccc13)CCCC2,-16%,8.3µM*,u,6%,-18%
N#Cc1cccc(NC(=O)Cn2cnc(S(=O)(=O)N3CCc4ccccc43)c2)c1,-9%,-25%,4.7µM*,-8%,-12%
COc1ccc2ccccc2c1CN1CCN(C(=O)c2ccco2)CC1,10%,6.6µM*,11%,-29%,-6%
Cc1cccnc1Nc1nc(-c2ccccc2)cs1,u,-42%,5%,-89%,5%
CCOC(=O)C1(Cc2cccc(OC)c2)CCN(Cc2cnc(C)s2)CC1,-10%,u,9.3µM*,4%,-1%
Cc1ccc(S(=O)(=O)c2nc(Nc3ccccc3)sc2Cl)cc1,0%,7%,0%,-2%,-94%
Cc1cccc(C)c1OCC1CNC(=O)O1 (stereo unspecified),5%,-9%,-9%,13%,-5%
CSCCC(NS(=O)(=O)c1ccc2c(c1)OCCO2)C(=O)N(C)Cc1ccc(C)cc1 (stereo unspecified),0%,u,u,-12%,3%
CC(=O)Nc1nc(C)c(-c2csc(Nc3cccc([N+](=O)[O-])c3)n2)s1,-2%,x,0.83µM*,2%,5%
CCN(CC)CCCNc1oc(-c2ccccc2[N+](=O)[O-])nc1C#N,15%,u,2.6µM*,-1%,-1%
Cc1onc(-c2ccccc2)c1C(=O)NCCSCc1ccco1,5%,x,x,x,0%
COc1cc(C2CC(=O)Oc3c(C(CCN4CCCC(C)C4)c4ccc(N(C)C)cc4)c(OC)cc(OC)c32)cc(OC)c1OC (stereo unspecified),5%,13µM*,u,-48%,-4%
CCOC(=O)c1ccccc1NC(=O)Cn1c(=O)n(Cc2ccccc2)c(=O)c2c(C)c(C)sc21,-7%,0%,u,25%,17%
CN(CC(=O)Nc1ccc(Cl)c(Cl)c1)C(=O)C12CC3CC(CC(C3)C1)C2,15%,u,7.4µM*,4%,-18%
O=Cc1cccn1Cc1ccccc1[N+](=O)[O-],-15%,-2%,9.3µM*,21%,-12%
Clc1cccc(-c2nc(-c3ccc(-c4nn[nH]n4)cc3)no2)c1,x,91%,59%,x,0%
O=C(NC1CCCC1)N[C@@H]1C=C[C@@H](CC(=O)N2CCOCC2)O[C@@H]1CO,7%,x,x,x,x
COc1ccc(CC(=O)OCC(=O)NC2CCCC(C)C2C)cc1 (stereo unspecified),-10%,x,x,x,-4%
CCCNC(=O)C1(C)CCN(C(=O)c2ccc3sccc3c2)C1 (stereo unspecified),17%,x,x,x,x
O=[N+]([O-])c1nn(-c2ccccc2)n(O)c1=NCc1ccc2c(c1)OCO2,-9%,-24%,u,-6%,1%
